Measurements reported in the supplement of paper PMC6522484.
± gives the standard deviation of the averaged measurements.

How the values were obtained:
DLD1 [1] = test: cell viability (CellTiter-Glo) relative to plate median (fraction of plate median); higher = more viable cells; details: 5 µM; treatment time 24 h; reporter: 7TFP
In short: (§1)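 Normalisation used webcellHTS2 in additive mode without log transformation, scaling each well's luminescence to the plate median. The luminescence was firefly luciferase or CellTiterGlo, read on a Tecan F500 from parallel plates of colorectal cancer cells stably transduced with lentiviral TCF/Wnt firefly luciferase reporters. Those cells had been given library compounds at a final 5 µM for 24 h, and two independent replicates were averaged.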

HCT116 = test: as above; details: 5 µM; treatment time 24 h; reporter: TCF4/Wnt
In short: as §1

SW480 [2] = test: as above; details: 5 µM; treatment time 24 h; reporter: 7TFP
In short: as §1

DLD1 [3] = test: TCF/Wnt firefly luciferase reporter signal relative to plate median (fraction of plate median); higher = higher Wnt reporter signal; details: 5 µM; treatment time 24 h; reporter: 7TFP
In short: as §1

SW480 [4] = test: as above; details: 5 µM; treatment time 24 h; reporter: 7TFP
In short: as §1

SMILES | cell viability (DLD1 [1]) | cell viability (HCT116) | cell viability (SW480 [2]) | TCF/Wnt firefly luciferase reporter signal (DLD1 [3]) | TCF/Wnt firefly luciferase reporter signal (SW480 [4])
CC(=O)Oc1c(-c2ccccc2)oc2c(CC=C(C)C)c3c(c(OC(C)=O)c2c1=O)C=CC(C)(C)O3 | 1.05 ± 0.057 | 1.11 ± 0.11 | 1.02 ± 0.028 | 0.855 ± 0.044 | 0.972 ± 0.036
Cc1oc(=O)c2c(O)cccc2c1CO [8-Hydroxy-4-hydroxymethyl-3-methyl-isocumarin] | 0.926 ± 0.032 | 0.925 ± 0.027 | 0.98 ± 0.021 | 1.01 ± 0.13 | 0.993 ± 0.0099
CCC[C@@H]1C[C@@H](C(=O)N[C@@H]([C@H]2O[C@H](SC)[C@H](O)[C@@H](O)[C@H]2O)[C@H](C)Cl)N(C)C1 | 0.966 ± 0.15 | 1 ± 0.042 | 1.07 ± 0.057 | 0.907 ± 0.028 | 1.04 ± 0.028
CC(=O)c1ccc2c(c1)N(CCCN(C)C)c1ccccc1S2 | 0.976 ± 0.048 | 0.931 ± 0.037 | 0.964 ± 0.016 | 1.06 ± 0.2 | 0.913 ± 0.12
CC(=O)Oc1ccc(C(c2ccc(OC(C)=O)cc2)c2ccccn2)cc1 | 0.806 ± 0.057 | 0.931 ± 0.15 | 1.1 ± 0.092 | 0.65 ± 0.098 | 1.03 ± 0.085
C[C@@](Cc1ccc(O)c(O)c1)(NN)C(=O)O | 1.01 ± 0.015 | 0.981 ± 0.098 | 1.02 ± 0.067 | 0.8725 ± 0.005 | 0.95 ± 0.13
